# Hits are enriched below; roughly 3.1% of the tested compounds scored in any of these assays.
# Tau FP inhib: blocks human tau fibril formation measured by polarization | P10636 | K18 P301L tau heparin fibrillization, Alexa594 FP, 6 h | Potency, µM (highest dose often 57.7 µM), inactives show top-dose activity, negative = inhibition, usual class: inhibitors | 0.39% of 280,000 active | AID 1468; note: nearly all actives have a fitted effect of over 55% in size
# Target sequence (P10636 561-689 P618L limits assumed): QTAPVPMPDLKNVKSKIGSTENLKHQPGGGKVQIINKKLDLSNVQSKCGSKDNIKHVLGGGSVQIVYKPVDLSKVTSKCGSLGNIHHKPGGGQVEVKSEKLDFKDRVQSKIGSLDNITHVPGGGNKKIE
#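 Quantitative HTS format: compounds meet 15 uM recombinant K18 P301L tau and Alexa 594-tau tracer in 100 mM sodium acetate pH 7; 20 uM heparin triggers fibrillization at 37 C over 6 hr; FP gives the signal.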
# TR SRC2 fluor cs: counter-screen for TRb-SRC2 inhibitors: fluorescence interference | TRb/SRC2 Texas Red total fluorescence interference | Potency, µM (titrated, usually from 106 µM), for the others: at the highest dose fluorescence change, negative = quenching | 0.29% of 280,000 active | AID 1479; active = well fitted curve in either direction with a large enough effect; inconclusive = small, poorly fitted or top-dose-only effect
#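 Flags fluorescent or light-absorbing compounds by total fluorescence, S + 2P, at 555 nm excitation and 632 nm emission. Mixture: 20 nM Texas Red SRC2 peptide, 0.6 uM human TRb LBD, 1 uM T3, 5% DMSO; compound exposure 5 h at ambient temperature.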
# TRb SRC2 PPI: disrupts binding of human TR beta to SRC2; Potency, µM (highest dose often 106 µM), for the others: at the top dose activity change, negative = inhibition, actives largely listed as inhibitors; TRbeta-SRC2 peptide binding, fluorescence polarization; receptor liganded with 1 µM T3; 0.065% of 280,000 active;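 note: plate controls were bound peptide for no effect and peptide without receptor for full effect; nearly all actives have a fitted effect of over 50% in size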
# Target sequence (P10828 whole entry, looked up): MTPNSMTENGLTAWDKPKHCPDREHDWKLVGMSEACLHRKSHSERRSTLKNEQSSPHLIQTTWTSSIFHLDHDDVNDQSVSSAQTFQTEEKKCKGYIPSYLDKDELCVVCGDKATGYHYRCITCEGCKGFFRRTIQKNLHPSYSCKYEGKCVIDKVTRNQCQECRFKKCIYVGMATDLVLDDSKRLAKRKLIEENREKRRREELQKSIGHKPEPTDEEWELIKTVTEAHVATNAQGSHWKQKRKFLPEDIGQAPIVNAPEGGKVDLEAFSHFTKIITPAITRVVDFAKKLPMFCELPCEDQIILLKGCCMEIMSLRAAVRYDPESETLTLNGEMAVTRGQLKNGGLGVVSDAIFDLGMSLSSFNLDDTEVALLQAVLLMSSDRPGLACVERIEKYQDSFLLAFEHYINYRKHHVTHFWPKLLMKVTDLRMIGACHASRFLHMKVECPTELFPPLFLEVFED
#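 Polarization signal, normalized between peptide-alone and full complex controls, measured compound effects on T3-liganded human TRb LBD (0.6 uM) binding 20 nM Texas Red SRC2 peptide after 5 hr.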
# Tau fibril ThT: inhibitors of human tau fibril formation, thioflavin T binding. P10636. Potency, µM (top dose mostly 57.4 µM), inactives show at the highest dose activity, negative = inhibition, most hits filed as inhibitors. 2.1% of 270,000 active. recombinant tau K18 P301L, heparin-induced fibrillization, ThT fluorescence. AID 1460; note: nearly all actives have a fitted effect of over 55% in size
#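 Using a mix of unlabeled (15 uM) and Alexa 594-labeled (0.24 uM) tau K18 P301L, heparin-triggered fibrillization over 6 hr at 37 C was scored by ThT fluorescence.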
# Tau fluor cs: counter-screen for tau fibril formation inhibitors. Potency, µM (highest dose often 57.7 µM), inactives show at the highest dose activity change, negative = decrease. 0.93% of 280,000 active. tau K18 P301L (four-repeat tau fragment) Alexa594 fluorescence, heparin fibrillization. AID 1463; note: nearly all actives have a fitted effect of over 55% in size
#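 Human K18 P301L tau (15 uM unlabeled plus 0.24 uM Alexa 594-labeled, final) in 100 mM sodium acetate pH 7 was mixed with compound and 20 uM heparin and incubated 6 hr at 37 C.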
# Starred values were filed as active, the others as inactive; ? = inconclusive; nt = not tested or not shown; [ ] = dose if it differs, or a comment. Unless noted, calls come from the whole dose curve; as a rule, active = well fitted curve in the direction sought with a large enough effect; inconclusive = small, poorly fitted or top-dose-only effect, or another doubt; inactive = no such curve, though single readings can be large; an effect the other way counts as inactive or inconclusive. Unless noted, % is set by controls: 0 for no effect and ±100 for the full control effect; potency is the fitted concentration of half-maximal effect.
SMILES,Tau FP inhib,TR SRC2 fluor cs,TRb SRC2 PPI,Tau fibril ThT,Tau fluor cs
Cc1ccc(N2CCN(C(=O)c3cnn(-c4ccc(F)cc4F)c3C3CCN(C(=O)OC(C)(C)C)CC3)CC2)c(C)c1,5%,?,-4%,?,-20%
COc1ccc(-c2nc3c(c4c2C[C@H](c2ccccc2)OC4)CN(S(=O)(=O)c2ccc(C#N)cc2)CC3)c(C)c1,2%[11.6 µM],-3%[11.2 µM],-4%[11.2 µM],9%[11.5 µM],5%[11.6 µM]
Oc1ccccc1-n1nc2ccc3nonc3c2n1,-7%,0%,4%,-7%,-16%
COc1cc(/C=N/NC(=O)C(Cc2c[nH]c3ccccc23)NC(=O)OCC(C)C)cc([N+](=O)[O-])c1O (configuration not stated),12%,-2%,-4%,14µM*,-27%
CCOC(=O)C1=C(C)OC(N)=C(C#N)C1c1cc2c(cc1[N+](=O)[O-])OCO2 (configuration not stated),?,-3%,-8%,28µM*,?
Cc1[nH]c2ccccc2c1/C=C/C(=O)c1ccccc1,4%,-4%,4%,?,18µM*[quencher]
O=C(NCc1ccccc1Br)c1ccc2nc(N3CCCCC3)sc2c1,-8%,-1%,6%,?,?
CCOc1ccc(-c2n[nH]c(C)c2-c2ccccc2OC)c(O)c1,4%,1%,12%,0%,-6%
COc1ccccc1C(=O)Nc1cc(Cl)ccc1O,6%,-2%,-14%,-9%,-7%
COC(=O)C(C(=O)OC)[C@@H]1c2ccccc2[C@H]2C(=C[C@@H](C)[C@H]3C(=O)N(c4ccccc4)C(=O)[C@H]32)N1C(=O)OC,4%[11.6 µM],-4%[11.2 µM],-1%[11.2 µM],5%[11.5 µM],-3%[11.6 µM]
Cc1[nH]c2ccccc2c(=O)c1C(=O)/C=C/c1ccccc1,-10%,0%,-3%,nt,-3%
CCN(CC)c1cc(C)c2cc(NC(=O)c3ccc(F)cc3Cl)ccc2n1,8%,-2%,2%,?,?
CNc1cccc2c1C(=O)c1ccccc1C2=O,-3%,12%,-1%,8.9µM*,?
COc1cccc(CNC(=O)c2[nH]c3cc(C)ccc3c2Sc2ccccc2)c1,5%,0%,3%,-8%,-23%
Cc1ccc(Cl)cc1NC(=O)C1CCCN(S(=O)(=O)c2c(C)noc2/C=C/N(C)C)C1 (configuration not stated),0%,-1%,5%,?,?
CCOc1ccc(-c2cc(N)n(S(=O)(=O)c3ccc(OC)c(OC)c3)n2)cc1,-11%,0%,2%,-9%,?
CCS(=O)(=O)c1ccc2oc(Nc3ccc(C(C)C)cc3)nc2c1,?,-10%,0%,40µM*,?
Cc1cc(/C=N/n2c(COc3ccccc3)nc3ccccc3c2=O)c(O)c([N+](=O)[O-])c1,14%,-7%,9%,11µM*,?
O=c1oc2ccc3ccccc3c2cc1-c1nnc(Nc2ccc(F)cc2)s1,6%,-33%,-8%,?,-14%
COc1cc(CNCCSc2nnnn2C)cc(Br)c1OCc1ccccc1,2%,5%,5%,9%,6%
CC(=O)N1CCCc2cc(S(=O)(=O)N3CCCC(C(=O)Nc4cccc(Cl)c4C)C3)ccc21 (configuration not stated),9%,0%,-6%,-12%,-16%
Cc1ccc(CCNC(=O)C2CC(=O)N(CCc3ccc(C)cc3)C2)cc1 (configuration not stated),5%,-2%,-6%,-14%,-10%
CNNC(=S)Nc1cccc(C(F)(F)F)c1,5%,0%,6%,-5%,-17%
COc1ccccc1N1CCN(S(=O)(=O)c2cc(C(=O)Nc3ccc(Oc4ccccc4)cc3)ccc2F)CC1,?,-1%,-3%,2%,?
O=Cc1[nH]c2ccccc2c1N(C(=O)CCl)c1ccccc1,?,0%,1%,32µM*,-27%
SMILES,Tau FP inhib,TR SRC2 fluor cs,TRb SRC2 PPI,Tau fibril ThT,Tau fluor cs
O=C(Nc1nc2ccc(F)cc2s1)c1nc(S(=O)(=O)Cc2ccccc2F)ncc1Cl,-11%,-3%,-4%,10µM*,-21%
NC(=O)C1(NC(=O)[C@@H]2CC3(CC(c4cccc(NC(=O)c5cc([N+](=O)[O-])cc([N+](=O)[O-])c5)c4)=NO3)CN2C(=O)c2ccccc2)CC1 (some centres not stated),?,1%,-11%,-13%,25µM*[quencher]
COC(=O)c1cc2c(-c3ccccc3)c(C)c3ccccn3c-2c1C(=O)OC,15%,1%,-10%,16µM*,?
COc1cccc(C(=O)c2sc(Nc3ccc(F)c(Cl)c3)nc2N)c1,7%,1%,4%,0%,?
O=C(CSc1nc2ccccc2nc1Cc1ccc(Cl)cc1)N1CCN(c2ccccc2F)CC1,-5%,-2%,7%,-4%,-9%
Nc1ccc(-c2nc3ccccc3[nH]2)cc1,0%,-9%,5%,?,-16%
Cc1c(-c2cccc(NC(=O)Nc3ccc(Cl)cc3)c2)nc2ncccn12,20µM*,-2%,-1%,13%,10µM*[quencher]
Cc1nn2c(C)c(C(=O)N3CCN(c4ccc(Cl)cc4)CC3)cnc2c1-c1ccc(F)cc1,6%,-5%,4%,-13%,-14%
COc1cc2c(cc1OC)C(c1ccc(-c3ccc(Cl)c(Cl)c3)o1)=NCC2,13%,1%,4%,11µM*,?
Cc1ccc(C)c(NC(=S)NCc2ccc3[nH]c4c(c3c2)CCCC4)c1,?,-2%,-3%,?,13µM*[quencher]
O=C(O)c1nc(-c2ccccc2)n(-c2cccc(C(F)(F)F)c2)n1,2%,1%,-7%,-9%,-8%
Cc1cccc(NC(=O)CCS(=O)(=O)c2cccc3nsnc23)c1C,?,0%,1%,20µM*,-22%
CC(=O)N(Cc1ccc(F)cc1)C1=C(NCc2ccccc2)C(=O)c2ccccc2C1=O,-5%,-4%,-9%,28µM*,?
CN1CCN(C2=Nc3c(Cl)cc(Cl)c4cccc2c34)CC1,4%,-1%,5%,18µM*,-13%
Cc1ccc(N=Nc2ccc(C)cc2NC(=O)Nc2ccccc2F)cc1,-9%,-1%,11%,1.3µM*,?
CCN(CC)c1ccc(NC(=O)c2sc3nc(-c4ccccc4)cn3c2C)cc1,13%,-1%,2%,2.2µM*,?
CCC(CC)C(=O)Nc1cccc(-c2nc3cccnc3s2)c1C,-7%,-9%,2%,-6%,-1%
Nc1cccc(Oc2c(F)c(F)c(Oc3cccc(N)c3)c(F)c2F)c1,?,-2%,-1%,?,6.3µM*[quencher]
Cc1ccc(NC(=O)C(OC(=O)c2ccc(NC(N)=O)cc2)c2ccccc2)cc1Cl (configuration not stated),13µM*,-16%,3%,?,?

# Screens as filed in PubChem.
